In PubChem BioAssay (NCI):
The panel holds about 83,000 compounds, 20% with a hit somewhere; the sample as a whole holds those more often.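 Note: values are percent growth. 100 is the growth of untreated cells, values between 100 and 0 indicate rising inhibition; between -100 and 0 indicates cell death.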 Activity calls are given as the source filed them. Rule for the calls: active = growth percent below 10; inactive = the rest.

System: HL-60(TB) leukemia
Assay: NCI-60 one-dose screen, 48 h (100 = growth as untreated, 0 = no growth, -100 = all killed)
Conditions: 10 µM unless noted

Row | Compound | growth
1 | Cc1cc2nc(-c3c(-c4ccc(F)cc4)nc4sccn34)[nH]c2cc1C | 87.3% (inactive)
2 | Cc1cc(C)cc(Nc2cc(C)nc3nc(C(F)(F)F)nn23)c1 | 15.4% (inactive)
3 | C=C1C(=O)O[C@H]2[C@H]1CC/C(COC(=O)NCc1cc(OC)c(OC)c(OC)c1)=C\CC[C@@]1(C)O[C@@H]21 | 11.5% (inactive)
4 | O=c1oc2ccc(Br)cc2c(=O)n1-c1ccc(I)cc1F | -49.1% (active)
5 | COc1cccc2c1C(=O)c1c(O)c3c(c(O)c1C2=O)C[C@@](O)(C(=O)CO)C[C@@H]3OC1C[C@H](N)[C@H](O)[C@H](C)O1 (some centres undefined) | -26.7% (active)
6 | Nc1nc(SN=Nc2ccc(S(N)(=O)=O)cc2)c2[nH]cnc2n1 | -16% (active)
7 | O=S(=O)(c1ccc(OCCO)cc1)c1ccc(OCCO)cc1 | -0.844% (active)
8 | CN(C)Cc1ccc(C(=O)Nc2ccc3ncnc(Nc4ccc(Oc5cccc(F)c5)c(Cl)c4)c3c2)cc1 | -41.7% (active)
9 | CC1SC(c2c(Cl)cccc2Cl)N(NC(=O)c2[nH]c3ccc(F)cc3c2-c2ccccc2)C1=O (centres undefined) | 103% (inactive)
10 | Cc1ccc(NC(=O)C(Cl)Cl)cc1 | -48.8% (active)
11 | CC(C)C1=CC2=C(C=O)C[C@@H]3[C@](C)(CCC[C@@]3(C)C(=O)OCC#CCN3CCCC3)[C@H]2CC1 | 54.5% (inactive)
12 | CCc1ccc(/C=C/c2ccc(O)c3ncccc23)[n+](C)c1 | 104% (inactive)
13 | C=CC(=O)N1CN(C(=O)C=C)CN(C(=O)C=C)C1 | 25.3% (inactive)
14 | Cn1cc(-c2nonc2-c2c[nH]c3ccccc23)c2cc(Br)ccc21 | 38.2% (inactive)
15 | CC(C)c1ccc(C(=O)OC(=O)c2ccc(C(C)C)cc2)cc1 | 51.3% (inactive)
16 | O=C1/C(=C/c2ccccn2)CCc2ccccc21 | 56.6% (inactive)
17 | CCCCCCCN(CCCCCCC)C(=N)c1ccnc2ccccc12 | -64.4% (active)
18 | COc1ccc2c(c1)C(C)Cc1c(ncnc1-n1cnc3cc(C)ccc31)N2C (centres undefined) | -25.8% (active)
19 | CCc1ccccc1C(=O)N(CC)CC | 95.1% (inactive)
20 | COc1ccc(-c2oc(=O)ccc2-c2cc(OC)c(OC)c(OC)c2)cc1F | 44.6% (inactive)

Row | Compound | growth
21 | CCSc1oc(C)nc1[P+](c1ccccc1)(c1ccccc1)c1ccccc1 | 7.21% (active)
22 | C=CCOc1ccc(Cl)cc1Cl | 20.5% (inactive)
23 | CC(O)CCNC(c1ccccc1)C(O)c1ccccc1 (centres undefined) | 102% (inactive)
24 | Cc1cc2ccccc2c[n+]1CC(=O)c1ccc(-c2ccccc2)cc1 | 22.5% (inactive)
25 | CC[C@@H]1O[C@H](O[C@@H](c2cnc[nH]2)[C@H](NC(=O)c2nc([C@H](CC(N)=O)NC[C@@H](N)C(N)=O)nc(N)c2C)C(=O)N[C@H](C)[C@H](O)[C@H](C)C(=O)N[C@@H](C(=O)NCCc2nc(-c3nc(C(=O)NCCCCN=C(N)N)cs3)cs2)[C@@H](C)O)[C@H](O[C@@H]2O[C@H](CO)[C@H](O)[C@H](OC(N)=O)[C@@H]2O)[C@H](C)[C@@H]1C | 84.4% (inactive)
26 | Cc1cc(CSc2ccc(Cl)cc2)ccc1N | 3.9% (active)
27 | CCN(CC)CCOc1nc2ccccc2c2c1-c1ccc(OC)cc1C2=O | 9.1% (active)
28 | CCCCCCCCCCCCCCCCNc1ccccc1 | 8.47% (active)
29 | COc1cc(-c2cc(C(=O)N3CCN(C(=O)c4ccccc4NCc4cccs4)CC3)nc3cc(-c4ccccc4)nn23)cc(OC)c1OC | 82.7% (inactive)
30 | COc1ccc(CNc2c3ccccc3nc3ccccc23)cc1OC | 12.7% (inactive)
31 | O=C(/C=C/c1cccnc1)/C=C/c1cccnc1 | -43.4% (active)
32 | CCOC(=O)c1ccc(N=Cc2sc(=O)[nH]c2O)cc1 | 101% (inactive)
33 | COc1cc(C(=O)/C=C/c2ccc3nc(-c4cc(F)cc(F)c4)sc3c2)cc(OC)c1OC | 60.1% (inactive)
34 | COC(=O)[C@@H]1CC[C@]2(C)[C@H](CC[C@@H]3O[C@@]32C)[C@@]1(C)CC(=O)c1ccoc1 | 89.8% (inactive)
35 | C=CCc1c(O)c(C(=O)/C=C/c2ccccc2)c(OC)c2ccoc12 | 36.3% (inactive)
36 | COC(=O)c1c2c(c[n+]([O-])c1C)C(=O)C=CC2=O | 28.1% (inactive)
37 | NC(=S)Nc1ccc2c(c1)Cc1ccccc1-2 | 77.4% (inactive)
38 | CC1(C)CC[C@]2(C(=O)O)CC[C@]3(C)C(=CC[C@@H]4[C@@]5(C)C/C(=C/c6cccnc6)[C@H](O)C(C)(C)[C@@H]5CC[C@]43C)[C@@H]2C1 | -8.82% [100 µM] (active)
39 | Cc1ccc(-c2csc(N)n2)cc1 | 112% (inactive)
